The panel holds about 83,000 compounds, 20% with a hit somewhere; the sample as a whole holds those more often.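 Results are percent growth after 48 hours of single-concentration exposure. 100 means growth as in untreated cells, lower positive values show inhibition; negative values down to -100 show cell death.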 Values without a mark were called inactive. Active and inactive are the calls of the source. The calls were made as follows: active = growth percent below 10; inactive = the rest.
Assays:
Assay in all cases: NCI-60 one-dose screen, 48 h (100 = growth as untreated, 0 = no growth, -100 = all killed)
Details in all cases: 10 µM unless noted
[1] = system: NCI-H23 lung
[2] = system: NCI-H226 lung
[3] = system: NCI-H322M lung
[4] = system: HOP-62 NSCLC
[5] = system: NCI-H460 lung
[6] = system: HOP-92 NSCLC
[7] = system: NCI-H522 lung
[8] = system: A549/ATCC NSCLC
[9] = system: 786-0 renal
[10] = system: COLO 205 colon

Compound	growth [1]	growth [2]	growth [3] [%]	growth [4]	growth [5]	growth [6]	growth [7]	growth [8]	growth [9]	growth [10]
C[n+]1c(/C=C\C=C\N2CCCCC2)sc2ccccc21	12.1%	17.7%	17.6	-29.1% (active)	0.479% (active)	-42.3% (active)	-49.3% (active)	-13.7% (active)	-42.4% (active)	-42.7% (active)
Clc1ccc(C(SCc2ccccc2)SCc2ccccc2)cc1	86.1%	86.3%	111	92.1%	98.3%	83%	80.5%	97.6%	111%	90.1%
Cc1ccc2nc(-c3ccc(N=Cc4ccccc4O)cc3)sc2c1	84.4%	70.7%	82.8	77.9%	104%	78.1%	61.3%	71.9%	77.5%	140%
C=C1CC2(OC1=O)C(=O)N(C)c1ccc(I)cc12 (stereo not drawn)	-62.6% (active)	-37.3% (active)	50.6	58.9%	-57% (active)	-95.7% (active)	-56.9% (active)	-19.3% (active)	-71.5% (active)	-84.2% (active)
CN(C)c1ccc(/C=C/C(=O)c2ccc(NC(N)=O)cc2)cc1	96.9%	104%	97	94.1%	102%	103%	95.3%	84.5%	97.1%	112%
CN(C(=S)S(=O)(=O)C12CC3CC(CC(C3)C1)C2)c1ccccc1	97.5%	93.3%	114	116%	110%	71.2%	46.1%	95.1%	89.8%	88.5%
COC1OC(C(COC(C)=O)OC(C)=O)C(OC(C)=O)C(OC(C)=O)C1OC(C)=O (stereo not drawn)	112%	99.4%	115	99.3%	112%	128%	103%	106%	107%	116%
CCCCN(C=S)CCCC	103%	87.4%	105	81.3%	101%	93.8%	91.6%	86.4%	101%	99.1%
Cc1cc(C(=O)NN)c(C#N)c(=O)[nH]1	100%	99.1%	110	97%	97.2%	87.2%	89.8%	101%	107%	94.1%
CCC(C)c1c(N)n(S(=O)(=O)c2ccc(C)cc2)oc1=O (stereo not drawn)	108%	111%	123	112%	105%	105%	90.1%	108%	119%	124%
O=C(O)CC1=CCCCC1	98.9%	103%	98.7	98.3%	106%	82.8%	101%	98.5%	95.2%	108%
Cc1ccc(NC(=O)c2ccccc2Cl)cc1	102%	108%	113	113%	101%	75.5%	98.6%	106%	105%	120%
Ic1cccs1	97.7%	107%	105	99%	108%	121%	97.5%	98%	105%	117%
Oc1cc(O)c2c(c1)O[C@H](c1ccc(O)c(O)c1)[C@@H](O)C2	95.2%	96.6%	105	107%	113%	98.5%	89.5%	97%	106%	108%
C=CC1=NC(C)(C)CC(C)O1 (stereo not drawn)	114%	111%	108	110%	104%	105%	97.5%	104%	103%	116%
CC(=O)NCNC(C)=O	113%	99.8%	110	108%	113%	150%	119%	96.7%	109%	118%
Nc1nc2nnc(-c3ccccc3)c(-c3ccccc3)n2n1	97.2%	88.3%	110	16.7%	100%	61.4%	109%	101%	111%	101%
N#C/C(=C\c1ccc(C#N)cc1)C(=O)c1ccccc1	86.8%	95.5%	97.4	103%	116%	86.3%	91.4%	98.4%	94.2%	123%
COc1cc2c(c(OC)c1OC)-c1ccc(SC)c(=O)cc1[C@@H](NC1OC(CO)C(O)C(O)C1O)CC2 (stereo partly drawn)	29.9%	43.4%	33	25.9%	3.13% (active)	77.9%	-16.8% (active)	10.4%	19.8%	-61.5% (active)
c1ccc(Nc2ccccn2)nc1	95.9%	89%	100	95.9%	96.5%	95.8%	88.2%	109%	97.6%	104%

Compound	growth [1]	growth [2]	growth [3] [%]	growth [4]	growth [5]	growth [6]	growth [7]	growth [8]	growth [9]	growth [10]
CC(=O)C1C(=O)C(=O)N(c2ccc(Cl)c(Cl)c2)C1=O (stereo not drawn)	90.3%	106%	108	89.3%	109%	116%	103%	113%	102%	103%
FC(F)(F)c1cc(NC2=NCCN=C(Nc3cc(C(F)(F)F)cc(C(F)(F)F)c3)SS2)cc(C(F)(F)F)c1	47.2%	67.9%	90.1	74.8%	40%	0.524% (active)	13.1%	49.1%	70.6%	49.1%
Cc1cccc(-[n+]2noc(N)n2)c1	85.5%	80.8%	87.7	87.3%	80.9%	65%	50.9%	102%	93.8%	95.7%
O=C(CCl)Oc1ccc([N+](=O)[O-])cc1	108%	102%	106	98.9%	107%	78.5%	107%	108%	108%	116%
NC(=O)c1cc2c3ccccc3ccn2c1-c1ccccc1	18.7%	23.3%	46.3	24.3%	0.187% (active)	32.7%	53.1%	22.8%	17.4%	-13.2% (active)
COC(=O)c1cccc([N+](=O)[O-])c1	96.3%	103%	103	79.4%	108%	95.1%	101%	94.9%	104%	112%
S=C(Sc1ccc(Cl)cc1)Sc1ccc(Cl)cc1	21.8%	-52.5% (active)	106	47.9%	67.1%	-4.66% (active)	-83% (active)	45.5%	-14.5% (active)	-54% (active)
CC(=O)c1cccc(NS(=O)(=O)c2ccc(C)cc2)c1	83.9%	91%	103	89.9%	102%	74.4%	64.4%	100%	89.5%	117%
CCN(CC)CCN1CNC(=S)NC1	99.2%	-70.2% (active)	108	98.8%	114%	96.5%	94.6%	106%	101%	106%
Cc1cc(CC(=O)NCCO)n(CCO)c(=O)c1	101%	105%	103	91%	103%	115%	93.8%	94.1%	108%	104%
COC1=C(OC)C(=O)C(SC/C=C(\C)CCCC(C)CCCC(C)CCCC(C)C)=CC1=O (stereo not drawn)	14%	40.9%	67.4	38.3%	2.16% (active)	-13.1% (active)	-6.14% (active)	17.8%	66%	94.4%
O=C(NC1CCCCC1)c1ccc(Cl)cc1	95.7%	92.5%	98.1	92.8%	101%	95%	96.2%	99.9%	103%	109%
Cc1cccc(C)c1NC(=S)/N=C\c1c(O)[nH]c(=O)[nH]c1=O	104%	100%	98.5	87.7%	105%	102%	86.4%	79.4%	101%	103%
Cc1ccc(S(=O)(=O)NC(=O)NCCSSCCNC(=O)NS(=O)(=O)c2ccc(C)cc2)cc1	102%	91%	101	105%	103%	92.2%	94.9%	100%	104%	129%
CCOC(=O)CO	104%	99.8%	98.2	104%	106%	95.6%	97%	102%	105%	117%
Cc1ccc(NC(=S)N2CCOCC2)cc1C	107%	92.4%	85.5	99.7%	106%	95%	84.2%	96.8%	97%	118%
OC1Cc2ccccc2C1	90.2%	101%	98.7	95.7%	104%	68.7%	92.6%	97.1%	98.7%	98.8%
Nc1c(O)c(S(=O)(=O)O)c(O)c2c1C(=O)c1ccccc1C2=O	21.5%	41.2%	39	42.6%	8.34% (active)	14.4%	7.56% (active)	19%	59.6%	6.29% (active)
COc1ccc2c(ccc[n+]2C)c1	99.6%	110%	105	106%	106%	110%	54.7%	108%	97.3%	111%
COC(=O)Cc1cc(COC(C)=O)ccc1C	104%	107%	110	110%	109%	79%	99.2%	99.1%	100%	120%

Compound	growth [1]	growth [2]	growth [3] [%]	growth [4]	growth [5]	growth [6]	growth [7]	growth [8]	growth [9]	growth [10]
S=c1nc2[nH]c3ccccc3c2n[nH]1	96.3%	83.1%	98.9	-1.58% (active)	99.5%	55.7%	108%	104%	109%	108%
Cn1/c(=N\N=C\c2ccccc2OCCO)sc2ccccc21	101%	88.3%	80.7	106%	101%	82.5%	90%	102%	115%	91%
OC(CBr)CCBr (stereo not drawn)	105%	110%	101	97.2%	102%	102%	96.5%	90.8%	103%	105%
C1Cc2onc(-c3noc4c3CCC4)c2C1	105%	120%	103	103%	137%	108%	96.5%	104%	106%	115%
O=C(NCc1ccccc1)/C(=C/c1ccccc1)NC(=O)c1ccccc1	104%	98%	104	104%	103%	85.8%	90%	85.4%	112%	110%
C/C(=N\N=C(/C)c1cccc([N+](=O)[O-])c1)c1cccc([N+](=O)[O-])c1	90.3%	111%	96.1	74.3%	86.4%	87.5%	57.3%	79.3%	77.4%	79.8%
S=c1nc(-c2ccccn2)c(-c2ccccn2)n[nH]1	100%	101%	103	110%	112%	66.2%	82.7%	105%	98.4%	115%
O=C(N/N=C\c1ccc(Cl)cc1Cl)c1ccncc1	103%	102%	106	112%	105%	87.9%	84.8%	91%	90.5%	118%
O=C(OC1CCCC1)c1ccccc1Cl	106%	104%	99.7	97.1%	101%	96.2%	93.1%	105%	101%	107%
CCNc1ncnc2[nH]ncc12	114%	98.9%	96.1	103%	106%	101%	113%	107%	105%	114%
Oc1ccc(CCC2CCNc3ccccc32)cc1 (stereo not drawn)	65.3%	62.8%	91.1	75.8%	83.8%	49.3%	68.8%	52.1%	82.2%	93.4%
Nc1ccc(F)c(Cl)c1F	103%	91.3%	110	112%	101%	80%	108%	113%	101%	118%
CC(=O)NNC(=S)/N=C\C(C(=O)c1ccccc1)=C(/O)c1ccccc1	90.1%	96.2%	94.1	88.2%	110%	100%	86.3%	87.3%	99.8%	108%
OCC1CCC(O)C(CO)N1 (stereo not drawn)	110%	104%	113	101%	107%	119%	103%	94.2%	109%	95%
CCOC(=O)c1cc(Cl)c(O)c(Cl)c1	103%	103%	117	106%	108%	109%	103%	100%	107%	99.6%
O=C(CCl)Nc1ccccc1SCc1cc(Cl)cc2c1OCOC2	82.7%	82.8%	89.7	100%	105%	-6.11% (active)	-74.8% (active)	96.5%	99.6%	95.7%
COc1cc(C(=O)NC(=S)NCc2ccncc2)cc(OC)c1OC	91.8%	86.4%	89.5	107%	110%	89.2%	56.7%	99%	97.5%	95.3%
CCOC(=O)/C(O)=C(\C=N\C(=S)Nc1ccc(Cl)c(Cl)c1)C(=O)OCC	87.3%	75.2%	106	94.3%	106%	95.5%	71.4%	101%	115%	92.9%
C1C[S+]2CC[S+]1CC2	97.9%	98.3%	111	104%	101%	111%	98.5%	–	111%	116%
COC1OC(C(O)C(O)CO)C(O)C(O)C1O (stereo not drawn)	106%	93.4%	98.1	88.5%	106%	101%	111%	97.3%	–	111%
